Measured values as given in article PMC7862700, “An all-to-all approach to the identification of sequence-specific readers for epigenetic DNA modifications on cytosine”.

Assays:
Test in all cases: DAPPL (digital affinity profiling via proximity ligation, sequencing); 10 mM Tris-HCl pH 7.5, 50 mM NaCl, 1 mM DTT, 4% glycerol, room temperature, 30 min; GST-TFs on glutathione beads, 16-mer random dsDNA library, 0.1% formaldehyde crosslink after washing; high values mean tight binding
FEV = target: T1, FEV (Homo sapiens, UniProt Q99581 1-238); details: protein: recombinant; tags: N-terminal GST; dsDNA, one strand shown
T1 sequence: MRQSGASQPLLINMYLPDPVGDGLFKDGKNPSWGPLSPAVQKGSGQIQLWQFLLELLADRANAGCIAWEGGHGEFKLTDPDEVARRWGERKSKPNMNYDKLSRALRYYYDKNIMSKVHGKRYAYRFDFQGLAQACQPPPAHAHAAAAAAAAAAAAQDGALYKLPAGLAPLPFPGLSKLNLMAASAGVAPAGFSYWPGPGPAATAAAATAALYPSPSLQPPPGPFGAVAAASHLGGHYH
Outline: (§1)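 Pools of DNA-barcoded human transcription factors, expressed in yeast as GST fusions on glutathione beads and combined with a tag-only sample, were incubated with 200 nmole of a 16-mer random double-stranded DNA library. Incubation took 30 min at room temperature in Tris/NaCl/DTT/glycerol buffer and was followed by washing, 0.1% formaldehyde crosslinking, proximity ligation (BsaI/T4 ligase, 1 h, 37 °C), PCR amplification and sequencing on an Illumina NextSeq500. Binding signal is the ratio of a hexamer's read frequency for a factor to its frequency for the tag-only sample.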

ETV5 = ETV5 (Homo sapiens, UniProt P41161 1-510); details: protein: recombinant; tags: N-terminal GST; dsDNA, one strand shown
Outline: as §1

HSF1 = HSF1 (Homo sapiens, UniProt Q00613 1-529); details: protein: recombinant; tags: N-terminal GST; chain copies: 3; dsDNA, one strand shown
Outline: as §1

SPIC = target: T2, SPIC (Homo sapiens, UniProt Q8N5J4 1-248); details: protein: recombinant; tags: N-terminal GST; dsDNA, one strand shown
T2 sequence: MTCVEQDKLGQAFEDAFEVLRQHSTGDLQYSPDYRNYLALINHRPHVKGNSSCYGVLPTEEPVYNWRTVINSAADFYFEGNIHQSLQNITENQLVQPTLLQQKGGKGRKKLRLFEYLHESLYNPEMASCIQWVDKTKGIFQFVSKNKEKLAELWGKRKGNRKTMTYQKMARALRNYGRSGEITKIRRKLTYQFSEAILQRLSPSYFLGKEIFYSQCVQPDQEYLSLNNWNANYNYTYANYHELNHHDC
Outline: as §1

ELF4 = ELF4 (Homo sapiens, UniProt Q99607 1-663); details: protein: recombinant; tags: N-terminal GST; dsDNA, one strand shown
Outline: as §1

ELK4 = target: T3, ELK4 (Homo sapiens, UniProt P28324-2 1-405); details: protein: recombinant; tags: N-terminal GST; dsDNA, one strand shown
T3 sequence: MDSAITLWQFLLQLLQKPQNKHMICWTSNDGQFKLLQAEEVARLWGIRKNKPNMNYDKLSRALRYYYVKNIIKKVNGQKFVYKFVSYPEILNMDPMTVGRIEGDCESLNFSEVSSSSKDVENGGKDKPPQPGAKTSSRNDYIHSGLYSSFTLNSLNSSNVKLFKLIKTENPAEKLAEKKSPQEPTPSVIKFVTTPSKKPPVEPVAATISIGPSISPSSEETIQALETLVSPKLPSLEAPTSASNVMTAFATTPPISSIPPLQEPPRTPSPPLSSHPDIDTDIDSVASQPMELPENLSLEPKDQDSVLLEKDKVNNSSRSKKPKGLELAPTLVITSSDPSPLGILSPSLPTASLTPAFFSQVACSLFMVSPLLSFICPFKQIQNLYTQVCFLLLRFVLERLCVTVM
Outline: as §1

ETV2 = target: T4, ETV2 (Homo sapiens, UniProt O00321 1-342); details: protein: recombinant; tags: N-terminal GST; dsDNA, one strand shown
T4 sequence: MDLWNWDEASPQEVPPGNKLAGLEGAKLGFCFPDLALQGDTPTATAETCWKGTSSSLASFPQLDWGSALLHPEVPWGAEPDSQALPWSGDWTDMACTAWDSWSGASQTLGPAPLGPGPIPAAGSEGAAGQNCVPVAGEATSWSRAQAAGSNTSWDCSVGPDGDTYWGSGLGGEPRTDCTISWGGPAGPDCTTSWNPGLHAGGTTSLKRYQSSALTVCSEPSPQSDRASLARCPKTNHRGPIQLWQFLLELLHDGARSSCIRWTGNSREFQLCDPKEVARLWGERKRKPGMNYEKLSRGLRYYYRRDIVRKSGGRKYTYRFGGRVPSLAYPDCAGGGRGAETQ
Outline: as §1

ELF3 = target: T5, ELF3 (Homo sapiens, UniProt P78545 1-371); details: protein: recombinant; tags: N-terminal GST; dsDNA, one strand shown
T5 sequence: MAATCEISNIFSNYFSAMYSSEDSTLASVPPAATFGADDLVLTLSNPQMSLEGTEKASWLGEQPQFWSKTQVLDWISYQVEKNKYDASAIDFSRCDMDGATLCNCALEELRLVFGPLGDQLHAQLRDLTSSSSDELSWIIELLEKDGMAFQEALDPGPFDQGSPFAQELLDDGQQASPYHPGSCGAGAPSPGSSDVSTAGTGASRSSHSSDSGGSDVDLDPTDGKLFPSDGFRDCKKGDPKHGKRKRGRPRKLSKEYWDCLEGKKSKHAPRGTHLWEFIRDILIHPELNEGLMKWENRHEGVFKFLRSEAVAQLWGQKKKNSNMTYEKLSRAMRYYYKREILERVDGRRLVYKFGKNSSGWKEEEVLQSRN
Outline: as §1

CRX = CRX (Homo sapiens, UniProt O43186 1-299); details: protein: recombinant; tags: N-terminal GST; dsDNA, one strand shown
Outline: as §1

ETV1 = ETV1 (Homo sapiens, UniProt P50549 1-477); details: protein: recombinant; tags: N-terminal GST; dsDNA, one strand shown
Outline: as §1

ERF = target: T6, ERF (Homo sapiens, UniProt P50548 1-548); details: protein: recombinant; tags: N-terminal GST; dsDNA, one strand shown
T6 sequence: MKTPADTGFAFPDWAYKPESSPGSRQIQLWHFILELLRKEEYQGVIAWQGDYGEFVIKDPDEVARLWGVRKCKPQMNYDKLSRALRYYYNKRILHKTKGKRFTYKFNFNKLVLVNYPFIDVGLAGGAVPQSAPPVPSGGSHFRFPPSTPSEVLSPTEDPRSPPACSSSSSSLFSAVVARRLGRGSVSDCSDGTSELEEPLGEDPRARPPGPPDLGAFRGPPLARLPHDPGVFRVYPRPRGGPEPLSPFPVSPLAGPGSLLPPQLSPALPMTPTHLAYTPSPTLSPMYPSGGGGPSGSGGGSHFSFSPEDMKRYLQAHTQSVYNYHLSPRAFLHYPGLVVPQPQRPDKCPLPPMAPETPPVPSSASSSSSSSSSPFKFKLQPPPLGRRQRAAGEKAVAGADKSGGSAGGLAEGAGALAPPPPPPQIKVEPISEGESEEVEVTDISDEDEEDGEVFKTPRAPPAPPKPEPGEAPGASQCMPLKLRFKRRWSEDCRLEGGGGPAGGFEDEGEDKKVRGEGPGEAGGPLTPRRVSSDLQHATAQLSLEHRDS
Outline: as §1

ETV3L = target: T7, ETV3L (Homo sapiens, UniProt Q6ZN32 1-361); details: protein: recombinant; tags: N-terminal GST; dsDNA, one strand shown
T7 sequence: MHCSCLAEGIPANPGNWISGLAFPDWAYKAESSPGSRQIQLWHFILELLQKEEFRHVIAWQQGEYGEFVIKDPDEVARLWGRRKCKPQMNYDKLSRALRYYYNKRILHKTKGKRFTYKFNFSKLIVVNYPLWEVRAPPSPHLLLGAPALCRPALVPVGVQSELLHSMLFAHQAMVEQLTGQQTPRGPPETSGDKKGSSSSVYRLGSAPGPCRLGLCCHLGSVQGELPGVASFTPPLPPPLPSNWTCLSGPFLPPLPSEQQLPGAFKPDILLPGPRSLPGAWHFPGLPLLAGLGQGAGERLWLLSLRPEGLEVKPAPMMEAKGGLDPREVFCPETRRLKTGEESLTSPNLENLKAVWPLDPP
Outline: as §1

ETS2 = target: T8, ETS2 (Homo sapiens, UniProt P15036 1-469); details: protein: recombinant; tags: N-terminal GST; dsDNA, one strand shown
T8 sequence: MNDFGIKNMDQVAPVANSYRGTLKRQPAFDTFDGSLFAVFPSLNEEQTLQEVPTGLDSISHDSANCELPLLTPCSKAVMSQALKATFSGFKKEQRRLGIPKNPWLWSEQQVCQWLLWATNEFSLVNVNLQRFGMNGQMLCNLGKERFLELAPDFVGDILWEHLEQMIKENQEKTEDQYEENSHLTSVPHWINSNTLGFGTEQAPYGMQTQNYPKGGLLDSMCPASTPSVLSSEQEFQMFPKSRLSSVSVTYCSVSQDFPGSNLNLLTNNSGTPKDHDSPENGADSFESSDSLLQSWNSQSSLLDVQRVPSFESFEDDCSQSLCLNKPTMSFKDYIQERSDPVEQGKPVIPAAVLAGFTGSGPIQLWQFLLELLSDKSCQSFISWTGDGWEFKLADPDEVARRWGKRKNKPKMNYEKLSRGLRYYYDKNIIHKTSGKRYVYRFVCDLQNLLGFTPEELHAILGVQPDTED
Outline: as §1

SPDEF = target: T9, SPDEF (Homo sapiens, UniProt O95238 1-335); details: protein: recombinant; tags: N-terminal GST; dsDNA, one strand shown
T9 sequence: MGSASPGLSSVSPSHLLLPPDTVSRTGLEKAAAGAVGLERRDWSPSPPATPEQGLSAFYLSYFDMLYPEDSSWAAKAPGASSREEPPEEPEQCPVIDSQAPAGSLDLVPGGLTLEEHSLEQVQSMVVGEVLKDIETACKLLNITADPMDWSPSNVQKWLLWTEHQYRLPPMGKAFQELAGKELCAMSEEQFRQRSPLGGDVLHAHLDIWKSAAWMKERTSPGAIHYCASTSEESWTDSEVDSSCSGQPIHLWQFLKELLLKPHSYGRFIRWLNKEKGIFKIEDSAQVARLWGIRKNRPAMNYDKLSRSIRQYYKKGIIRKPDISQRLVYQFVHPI
Outline: as §1

ETV7 = target: T10, ETV7 (Homo sapiens, UniProt Q9Y603 1-341); details: protein: recombinant; tags: N-terminal GST; dsDNA, one strand shown
T10 sequence: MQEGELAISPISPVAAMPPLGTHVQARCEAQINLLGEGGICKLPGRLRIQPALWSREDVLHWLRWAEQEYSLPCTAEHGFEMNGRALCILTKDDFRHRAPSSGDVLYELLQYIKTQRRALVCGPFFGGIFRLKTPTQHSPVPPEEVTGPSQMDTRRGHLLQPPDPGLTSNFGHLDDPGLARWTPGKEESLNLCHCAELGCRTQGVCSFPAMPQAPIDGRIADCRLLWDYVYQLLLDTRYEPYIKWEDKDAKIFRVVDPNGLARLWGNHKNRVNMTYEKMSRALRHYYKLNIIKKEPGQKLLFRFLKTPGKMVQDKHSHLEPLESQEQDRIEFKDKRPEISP
Outline: as §1

ELF5 = target: T11, ELF5 (Homo sapiens, UniProt Q9UKW6-2 1-255); details: protein: recombinant; tags: N-terminal GST; dsDNA, one strand shown
T11 sequence: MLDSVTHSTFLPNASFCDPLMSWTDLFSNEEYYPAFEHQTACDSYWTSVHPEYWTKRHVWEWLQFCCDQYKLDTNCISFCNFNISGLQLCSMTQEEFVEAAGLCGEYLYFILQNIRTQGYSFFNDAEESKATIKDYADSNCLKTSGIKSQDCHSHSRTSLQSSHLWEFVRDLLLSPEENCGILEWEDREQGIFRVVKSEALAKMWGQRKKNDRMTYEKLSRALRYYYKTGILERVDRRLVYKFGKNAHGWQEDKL
Outline: as §1

ETV3 = target: T12, ETV3 (Homo sapiens, UniProt P41162-2 1-143); details: protein: recombinant; tags: N-terminal GST; dsDNA, one strand shown
T12 sequence: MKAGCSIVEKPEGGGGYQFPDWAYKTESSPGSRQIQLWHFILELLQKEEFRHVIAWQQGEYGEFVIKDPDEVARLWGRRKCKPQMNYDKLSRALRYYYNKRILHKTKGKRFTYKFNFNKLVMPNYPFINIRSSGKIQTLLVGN
Outline: as §1

ETV6 = ETV6 (Homo sapiens, UniProt P41212 1-452); details: protein: recombinant; tags: N-terminal GST; dsDNA, one strand shown
Outline: as §1

Chain of ETV6 (P41212 whole entry): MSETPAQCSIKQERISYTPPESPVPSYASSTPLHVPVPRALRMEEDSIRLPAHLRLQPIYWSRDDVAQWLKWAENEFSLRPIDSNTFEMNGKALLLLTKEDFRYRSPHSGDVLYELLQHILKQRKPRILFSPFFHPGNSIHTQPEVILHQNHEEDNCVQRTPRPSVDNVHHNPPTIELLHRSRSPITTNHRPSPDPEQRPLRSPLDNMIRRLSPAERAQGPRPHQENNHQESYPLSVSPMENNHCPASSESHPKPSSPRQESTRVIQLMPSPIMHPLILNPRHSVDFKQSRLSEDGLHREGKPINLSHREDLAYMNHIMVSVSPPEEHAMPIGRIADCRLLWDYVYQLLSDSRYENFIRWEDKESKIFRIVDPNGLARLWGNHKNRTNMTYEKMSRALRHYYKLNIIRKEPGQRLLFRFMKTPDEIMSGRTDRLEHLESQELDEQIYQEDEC
Chain of ETV5 (P41161 whole entry): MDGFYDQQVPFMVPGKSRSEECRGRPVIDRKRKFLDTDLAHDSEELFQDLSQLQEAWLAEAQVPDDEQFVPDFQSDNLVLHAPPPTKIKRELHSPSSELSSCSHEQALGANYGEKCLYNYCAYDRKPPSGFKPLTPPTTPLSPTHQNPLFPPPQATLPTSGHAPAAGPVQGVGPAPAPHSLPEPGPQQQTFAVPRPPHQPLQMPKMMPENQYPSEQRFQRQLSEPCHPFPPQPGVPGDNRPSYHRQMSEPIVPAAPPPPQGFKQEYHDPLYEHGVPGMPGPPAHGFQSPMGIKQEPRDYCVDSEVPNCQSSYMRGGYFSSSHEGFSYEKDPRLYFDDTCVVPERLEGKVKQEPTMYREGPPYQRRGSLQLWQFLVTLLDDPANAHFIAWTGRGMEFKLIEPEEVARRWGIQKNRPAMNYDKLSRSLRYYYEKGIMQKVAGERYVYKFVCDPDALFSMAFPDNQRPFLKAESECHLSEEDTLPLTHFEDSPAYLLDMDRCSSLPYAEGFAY
Chain of ELF4 (Q99607 whole entry): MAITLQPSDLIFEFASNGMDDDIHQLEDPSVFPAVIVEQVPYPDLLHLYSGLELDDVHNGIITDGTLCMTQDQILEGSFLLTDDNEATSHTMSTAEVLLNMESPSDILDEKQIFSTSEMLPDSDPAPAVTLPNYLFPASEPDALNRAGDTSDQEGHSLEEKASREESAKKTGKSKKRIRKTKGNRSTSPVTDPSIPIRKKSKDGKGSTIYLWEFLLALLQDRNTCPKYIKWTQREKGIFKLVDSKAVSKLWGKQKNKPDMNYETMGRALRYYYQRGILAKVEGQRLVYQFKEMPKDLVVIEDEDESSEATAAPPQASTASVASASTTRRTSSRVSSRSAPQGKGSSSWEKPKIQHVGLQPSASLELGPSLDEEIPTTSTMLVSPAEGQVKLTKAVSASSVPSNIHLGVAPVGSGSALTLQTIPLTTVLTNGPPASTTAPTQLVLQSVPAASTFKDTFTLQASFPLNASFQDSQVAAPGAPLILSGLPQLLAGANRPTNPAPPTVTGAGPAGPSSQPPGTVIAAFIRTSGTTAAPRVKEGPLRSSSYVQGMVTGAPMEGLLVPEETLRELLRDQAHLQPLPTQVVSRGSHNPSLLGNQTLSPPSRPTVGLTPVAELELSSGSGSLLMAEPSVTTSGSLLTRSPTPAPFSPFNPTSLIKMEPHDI
Chain of ETV1 (P50549 whole entry): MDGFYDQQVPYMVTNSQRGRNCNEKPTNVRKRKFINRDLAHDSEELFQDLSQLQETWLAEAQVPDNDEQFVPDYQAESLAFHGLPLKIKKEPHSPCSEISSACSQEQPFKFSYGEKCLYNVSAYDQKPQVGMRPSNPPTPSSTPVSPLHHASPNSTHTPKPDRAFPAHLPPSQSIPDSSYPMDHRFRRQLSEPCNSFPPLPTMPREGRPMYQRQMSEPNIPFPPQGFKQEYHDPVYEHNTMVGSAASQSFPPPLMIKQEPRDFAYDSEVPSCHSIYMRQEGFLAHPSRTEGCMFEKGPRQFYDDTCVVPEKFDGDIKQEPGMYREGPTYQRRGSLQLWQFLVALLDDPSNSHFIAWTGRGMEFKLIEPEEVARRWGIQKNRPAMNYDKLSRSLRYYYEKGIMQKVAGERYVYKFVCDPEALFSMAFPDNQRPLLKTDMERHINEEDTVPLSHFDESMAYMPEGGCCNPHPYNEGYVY
Chain of HSF1 (Q00613 whole entry): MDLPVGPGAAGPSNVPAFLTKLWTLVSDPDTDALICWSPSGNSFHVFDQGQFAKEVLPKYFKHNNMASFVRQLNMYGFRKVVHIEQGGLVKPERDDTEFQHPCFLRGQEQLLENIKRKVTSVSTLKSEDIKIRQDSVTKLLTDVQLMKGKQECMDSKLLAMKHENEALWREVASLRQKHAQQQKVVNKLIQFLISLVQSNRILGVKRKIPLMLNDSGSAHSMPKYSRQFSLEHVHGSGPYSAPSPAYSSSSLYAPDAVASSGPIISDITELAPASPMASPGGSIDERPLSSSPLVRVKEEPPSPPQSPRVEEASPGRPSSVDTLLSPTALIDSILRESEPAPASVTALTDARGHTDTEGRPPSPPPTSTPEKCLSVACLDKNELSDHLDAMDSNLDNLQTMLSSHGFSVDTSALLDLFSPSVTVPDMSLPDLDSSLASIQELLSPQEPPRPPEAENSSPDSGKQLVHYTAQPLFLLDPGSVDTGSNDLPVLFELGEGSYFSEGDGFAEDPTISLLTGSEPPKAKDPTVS
Chain of CRX (O43186 whole entry): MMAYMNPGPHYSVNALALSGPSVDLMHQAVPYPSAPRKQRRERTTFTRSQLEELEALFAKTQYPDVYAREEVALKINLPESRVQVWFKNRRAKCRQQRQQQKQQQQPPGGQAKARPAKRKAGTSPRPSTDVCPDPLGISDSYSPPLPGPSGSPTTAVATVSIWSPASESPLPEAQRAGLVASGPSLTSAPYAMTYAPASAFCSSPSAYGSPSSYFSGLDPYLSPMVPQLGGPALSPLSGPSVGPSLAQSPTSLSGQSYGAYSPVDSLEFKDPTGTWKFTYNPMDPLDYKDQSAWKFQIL

CATATA
binding signal (FEV): 1.08 fold enrichment (6-mer frequency, TF over GST control) | binding signal (ETV5): 1.09 fold enrichment (6-mer frequency, TF over GST control) | binding signal (HSF1): 1.03 fold enrichment (6-mer frequency, TF over GST control) | binding signal (SPIC): 1.14 fold enrichment (6-mer frequency, TF over GST control) | binding signal (ELF4): 1.11 fold enrichment (6-mer frequency, TF over GST control) | binding signal (ELK4): 1.07 fold enrichment (6-mer frequency, TF over GST control) | binding signal (ETV2): 1.17 fold enrichment (6-mer frequency, TF over GST control) | binding signal (ELF3): 1.07 fold enrichment (6-mer frequency, TF over GST control) | binding signal (CRX): 1.09 fold enrichment (6-mer frequency, TF over GST control) | binding signal (ETV1): 1.06 fold enrichment (6-mer frequency, TF over GST control) | binding signal (ERF): 1.04 fold enrichment (6-mer frequency, TF over GST control) | binding signal (ETV3L): 1.09 fold enrichment (6-mer frequency, TF over GST control) | binding signal (ETS2): 1.08 fold enrichment (6-mer frequency, TF over GST control) | binding signal (SPDEF): 1.02 fold enrichment (6-mer frequency, TF over GST control) | binding signal (ETV7): 1.1 fold enrichment (6-mer frequency, TF over GST control) | binding signal (ELF5): 1.01 fold enrichment (6-mer frequency, TF over GST control) | binding signal (ETV3): 1.09 fold enrichment (6-mer frequency, TF over GST control) | binding signal (ETV6): 1.12 fold enrichment (6-mer frequency, TF over GST control)
